The list is not random: actives were taken first. Their share in the collection is about 10%.
G9a inh: qHTS Assay for Inhibitors of Histone Lysine Methyltransferase G9a; 350,000 compounds, 8.8% hits; Potency, µM (series often up to 102 µM), inactives show top-dose activity, negative = inhibition, usual class: inhibitors; G9a H3K9 monomethylation, AlphaScreen, 2 h; Histone-lysine N-methyltransferase EHMT2 (Homo sapiens), Q96KQ7; further: potency means the concentration at half of the fitted maximal effect; nearly all actives have a fitted effect of over 75% in size
Target sequence (Q96KQ7 913-1193 limits assumed): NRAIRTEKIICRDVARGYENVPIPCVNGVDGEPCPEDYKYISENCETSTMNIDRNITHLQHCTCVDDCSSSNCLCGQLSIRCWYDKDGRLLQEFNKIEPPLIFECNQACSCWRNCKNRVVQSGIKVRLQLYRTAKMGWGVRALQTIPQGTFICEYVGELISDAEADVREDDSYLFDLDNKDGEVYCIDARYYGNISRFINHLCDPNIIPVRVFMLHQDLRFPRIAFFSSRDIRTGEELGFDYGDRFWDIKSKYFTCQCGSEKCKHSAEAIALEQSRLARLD
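AlphaScreen read-out: biotin-H3K9 peptide (500 nM) methylation by 20 nM enzyme with 20 uM SAM, 2 h at room temperature after 15 min compound preincubation; anti-monomethyl H3K9 antibody plus donor/acceptor beads, 10 min dark.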
MmCpn inh: Inhibitors of TCP-1 ring complex (TRiC) of Methanococcus maripaludis (MmCpn): qHTS; Potency, µM (highest dose often 76.9 µM), without a hit: at the highest dose activity, negative = inhibition, usual class: inhibitors; Chaperonin Mm-Cpn (Methanococcus maripaludis); purified Mm-Cpn ATPase, ADP Transcreener TR-FRET; 330,000 compounds, 0.031% hits; further: potency means the concentration at half of the fitted maximal effect; nearly all actives have a fitted effect of over 80% in size
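Quantitative HTS used 25 nM Mm-CPN and 10 uM ATP in magnesium/KCl Tris buffer, pH 7.4, with 1 mM DTT. Hydrolysis ran 30 min at 37°C; ADP was read by HTRF.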
PLK1 PBD inh: qHTS for Inhibitors of PLK1-PDB (polo-like kinase 1 - polo-box domain): Primary Screen. 360,000 compounds, 2.8% hits. Plk1 PBD binding of FITC phosphopeptide, fluorescence polarization. Serine/threonine-protein kinase PLK1 (Homo sapiens), P53350. AID 720504, 2013. Potency, µM, inactives show max response, negative = inhibition, usual class: inhibitors; further: potency means the concentration at half of the fitted maximal effect; series mostly up to about 57 µM; nearly all actives have a fitted effect of over 65% in size
Sfp inh: qHTS Assay for Inhibitors of Bacillus subtilis Sfp phosphopantetheinyl transferase (PPTase); AID 1490, 2009; Biochemical Sfp PPTase activity, qHTS; Potency, µM, for the others: largest response in the series, negative = inhibition, actives largely listed as inhibitors; 4'-phosphopantetheinyl transferase ffp (Bacillus subtilis), Q9F4F7; 310,000 compounds, 3.5% hits;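 further: the enzyme is Sfp with the accession as filed and its product quenches rhodamine fluorescence; potency means the concentration at half of the fitted maximal effect; 0% = enzyme reaction without inhibitor and -100% = no enzyme wells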
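Reaction rates are the 30-min fluorescence difference (ex 525, em 598 nm) in wells containing 15 nM Sfp, 5 uM rhodamine-CoA and 12.5 uM BHQ-2-YbbR at pH 7.6 with 10 mM MgCl2.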
CCT chaperon mod: High-Throughput Screening for Modulators of Cytosolic Chaperonin Activity | AID 651819, 2012 | activity change, % (no concentration beside the values), hits read low | purified chaperonin ATPase assay, HTRF ADP detection, 30 min | 360,000 compounds, 0.3% hits; in the data active means activity change below about -30%
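Enzyme 40 or 20 nM (batch-dependent) in Tris pH 7.4/KCl/MgCl2/DTT; cpd 76 uM single point; ATP 10 uM; 30 min 37 °C; Transcreener ADP HTRF detection, 30 min RT; ratio 665/615.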
VDR inhibitor: Inhibitors of the vitamin D receptor (VDR): qHTS. Vitamin D3 receptor (Homo sapiens), P11473. Potency, µM, for the others: max response, negative = inhibition, actives largely listed as inhibitors. VDR-SRC2-3 peptide fluorescence polarization, 2 h. 400,000 compounds, 0.93% hits; further: potency means the concentration at half of the fitted maximal effect
Target sequence (P11473 whole entry, looked up): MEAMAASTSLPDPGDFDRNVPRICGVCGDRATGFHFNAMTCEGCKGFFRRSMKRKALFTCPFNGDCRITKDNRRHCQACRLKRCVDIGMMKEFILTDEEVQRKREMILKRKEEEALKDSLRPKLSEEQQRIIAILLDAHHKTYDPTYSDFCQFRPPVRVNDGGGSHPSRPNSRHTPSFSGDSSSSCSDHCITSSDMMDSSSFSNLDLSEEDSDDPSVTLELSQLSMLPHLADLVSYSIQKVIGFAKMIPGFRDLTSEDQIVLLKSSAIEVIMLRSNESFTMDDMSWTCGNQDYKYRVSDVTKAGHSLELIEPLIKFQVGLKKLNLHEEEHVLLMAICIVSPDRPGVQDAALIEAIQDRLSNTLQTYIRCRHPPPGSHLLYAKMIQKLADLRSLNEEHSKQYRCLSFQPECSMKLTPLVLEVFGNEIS
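Two reagent solutions held at 4 deg C in the dark were dispensed, compounds pinned at 23 nl, and the mixture incubated 2 h at room temperature. Read-out: fluorescence polarization of VDR–SRC2-3 peptide binding.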
Starred values were filed as active, the others as inactive; ? = inconclusive; . = no result given; ! = not active in a repeat; [ ] = remark or other dose. Unless noted, the call rests on the fitted dose curve; in most records, active means well fitted curve in the direction sought with a large enough effect; inconclusive means small, poorly fitted or top-dose-only effect, or another doubt; inactive means no such curve, though single readings can be large; an effect the other way counts as inactive or inconclusive. Unless noted, on the % scale 0 is the no-effect control and ±100 the full control effect.

SMILES | G9a inh | MmCpn inh | PLK1 PBD inh | Sfp inh | CCT chaperon mod | VDR inhibitor
CC(C)CC1CCCC12NC(=O)NC2=O (stereo unspecified) | . | . | 8% | . | -1 | 16%
COc1ccc(OC)c(NC2c3ncccc3C(=O)N2Cc2ccco2)c1 (stereo unspecified) | 50µM* | 0% | -13% | -7% | -3 | -6%
O=C(Cn1nc(C(F)(F)F)c2c1CCC2)Nc1ccc(Cl)cc1 | -3%[59 µM] | . | . | . | . | -5%
COC(=O)c1ccc(OCC2c3cc(OC)c(OC)cc3CCN2C(=O)Cc2ccc(OC)cc2)cc1 (stereo unspecified) | ? | . | . | . | . | 13%
Cc1nnc(SCC(=O)Nc2ccc(OC(F)F)c(Cl)c2)n(N)c1=O | . | 2% | -3% | . | -40* | -16%
CC1(C)COC(/C=C/c2cccc([N+](=O)[O-])c2)=N1 | 1% | -3% | -4% | -2% | -39* | -24%
COC(=O)c1[nH]c2cccc(OC)c2c1NC(=O)CCN1CC(C)CC(C)C1 (stereo unspecified) | 50µM* | -3% | -4% | -1% | -9 | 10%
COc1ccccc1CNc1nc(-c2ccco2)nn1S(=O)(=O)c1ccc(C)cc1 | ? | . | . | . | . | 9%
COc1cccc(=O)c2c(C)n(C)c(C)c12 | 16µM* | -1% | -10% | ? | 0 | -8%
CCN(CC)CCCC(C)n1c(-c2ccccc2)nc2c(NCc3ccccc3)nc(C)nc21 (stereo unspecified) | . | . | . | -5% | . | .
Cc1cccc(NC(=O)CSc2nc3c(oc4ccccc43)c(=O)n2-c2ccccc2)c1C | -1%[59 µM] | . | . | . | . | 5%
O=C(Nc1ccc(S(=O)(=O)N2CCOCC2)cc1)c1ccc(Br)o1 | 1%[12.7 µM] | 1% | 0% | 9% | 0 | 3%
Cc1ccc2sc(N(CCN(C)C)C(=O)c3ccc(S(=O)(=O)N4CC(C)OC(C)C4)cc3)nc2c1C (stereo unspecified) | 50µM* | 0% | 0% | -28% | 1 | 12%
COC(=O)c1ccccc1NC(=O)CSc1nc2ccsc2c(=O)n1CCC(C)C | 16%[59 µM] | . | . | . | . | 3%
CC1CCN(C(=O)/C(=C\c2ccco2)NC(=O)c2ccccc2)CC1 | 50µM* | 2% | 2% | 10% | 0 | 8%
CC(C)(C)c1ccc(C(=O)NC2(C(F)(F)F)C(=O)Nc3c2c(=O)[nH]c(=O)n3-c2ccccc2)cc1 (stereo unspecified) | 4%[59 µM] | . | . | . | . | 0%
CO[C@@H]1COC(=O)[C@H](COCc2ccccc2)NC(=O)C/C=C\[C@@H](C)[C@H](OC)COC(=O)[C@@H](C)NC(=O)C/C=C\[C@H]1C | . | . | . | 12% | . | .
CC(C)c1nnc(NC(=O)CCS(=O)(=O)Cc2ccccc2)s1 | 28µM* | 0% | ? | ? | -2 | -5%
CCOc1ccc2nc(Cl)c(C3CC(c4ccco4)=NN3S(C)(=O)=O)cc2c1 (stereo unspecified) | . | -2% | -6% | -29% | 3 | 5%
Clc1ccc(CNCCCSc2ncccn2)cc1Cl | 40µM* | -5% | 0% | 4% | -2 | 3%
COc1ccc(OC)c(CCNC(=O)Cn2sc3nc(C)cc(C)c3c2=O)c1 | 1µM* | 0% | . | 1.4µM* | . | .
CC[C@H](C)/C=C(C)/C=C/C(=O)Cc1cc(O)c(C)c(O)c1C=O | ? | -5% | -17% | 89µM* | 0 | -24%
CCn1c(CN2CCN(c3cccc(C)c3C)CC2)n[nH]c1=S | 7.9µM* | -1% | -4% | 6% | 1 | ?
Cc1ccc(CSc2nc3ccccc3c(=O)n2CCCC(=O)NCc2ccco2)cc1 | 20%[59 µM] | 1% | -6% | 25µM* | -3 | 7%
Cc1cc(Nc2cccc(C(F)(F)F)c2)nc2ccc(NC(=O)c3cccc(Cl)c3)cc12 | 3%[59 µM] | . | . | . | . | 3%
SMILES | G9a inh | MmCpn inh | PLK1 PBD inh | Sfp inh | CCT chaperon mod | VDR inhibitor
O=C1CC(=C(c2ccccc2)c2ccccc2)C(=O)N1CCCCN1CCN(c2ccccc2)CC1 | 14µM* | -2% | -9% | ? | -3 | 9%
Nc1ccccc1Sc1ccccc1[N+](=O)[O-] | -47%[59 µM] | 2% | -4% | -2% | -2 | -5%
O=C(O)c1c(C(=O)O)c2ccccc2[nH]c1=O | . | . | . | 18% | . | -5%
CCOC(=O)c1ccc(NC(=O)C2CCN(C(=O)N3CC(C)Oc4ccc(C)cc43)CC2)cc1 (stereo unspecified) | -34%[59 µM] | . | . | . | . | -6%
CNC(=O)c1ccc(Nc2nc(-c3ccccc3)nc3ccccc23)cc1 | 50µM* | 1% | 0% | 2% | 3 | 8%
O=C(CSc1ccccc1C(=O)N1CCN(c2ccccc2)CC1)N1CCCC1 | 13µM* | 1% | -26% | . | 0 | -11%
CC(C)(C)c1cc(CCC(=O)N2CCC2)cc(C(C)(C)C)c1O | 100% | 2% | 1% | 5% | 0 | 4%
O=C1/C(=C/c2ccc([N+](=O)[O-])cc2)CCc2ccccc21 | ? | -1% | . | 15% | . | .
CS(=O)(=O)N1CCN(c2ccccc2NC(=O)c2ccc(-c3ccc(Cl)cc3Cl)o2)CC1 | -50%[12.7 µM] | -4% | -9% | -5% | -4 | -4%
CC(C)(C)N(Cc1ccc2c(c1)OCO2)C(=O)/C=C\S(=O)c1ccccc1 (stereo unspecified) | . | . | ? | . | -2 | 71µM*
CCC1(c2ccccc2)NC(=O)N(CC(=O)Nc2ccc(OC)nc2)C1=O (stereo unspecified) | . | 3% | 13µM* | 7% | 4 | 3%
Cc1ccc(C)c(S(=O)(=O)N/N=C2/CCCc3ccccc32)c1 | 32µM* | 1% | -3% | -2% | 0 | -15%
CC(=O)Nc1ccc(NS(=O)(=O)c2c(Cl)cccc2Cl)cc1 | ? | 1% | 27µM* | 79µM* | -1 | -26%
COCCNc1ccnc(-c2c(C)noc2C)n1 | . | . | . | 25% | . | 11%
COc1ccc(N=C2C(=Nc3ccc(OC)cc3)N(c3ccc(OC)cc3)C(=S)N2C(=O)c2ccc(OC)cc2)cc1 | 3.5µM* | 1% | -9% | -25% | -4 | ?
CCCCc1nn2c(=O)cc(COC(=O)c3ccccc3NC(=O)c3cccs3)nc2s1 | 30%[59 µM] | . | . | . | . | 4%
CCc1ccccc1NC(=O)CN(C)Cc1c(O)ccc2ccccc12 | 1.8µM* | ? | 12µM* | -7% | 1 | ?
CC1CCc2nc3ccc(S(=O)(=O)N4CCC(C(=O)NC5CCCC5)CC4)cc3c(C(=O)O)c2C1 (stereo unspecified) | 45µM* | 1% | 1% | -5% | 1 | 0%
COc1cc(/C=C/c2[nH]c(=O)[nH]c(=O)c2[N+](=O)[O-])ccc1OCCC(C)C | ? | 2% | -10% | 5% | -6 | -15%
CCCNC(=O)C(Cc1ccccc1C)NC(=O)c1ccc(C#N)cc1 (stereo unspecified) | 5%[2.33 µM] | 1% | 2% | . | -38* | 8%
O=C(Nc1ccc(N2CCCC2)cc1)c1cc(Br)ccc1Cl | 8.9µM* | -1% | -1% | 9% | 1 | -19%
